# Source: PubChem BioAssay AID2606 (The Scripps Research Institute Molecular Screening Center, 2010)
# About 160 (0.05%) of roughly 320,000 compounds were called active. No stated cut-off is given here; in the data, active means inhibition above about 38%; inactive means the rest. Many of the other results were omitted from the sample, so actives are more common in it than they were.
# Target: Serine protease Rv3671c (Mycobacterium tuberculosis (strain ATCC 25618 / H37Rv)) (UniProt P9WHR9)
# Assay: inhibition of M. tuberculosis membrane protease Rv3671c – biochemical, fluorescence polarization, M. tuberculosis H37Rv, primary screen (AID 2606);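 further: extracellular domain of Rv3671c used as enzyme; 0% = enzyme with DMSO and 100% = no enzyme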
# Settings: at 5.96 µM; active compounds read high
# Serine protease Rv3671c (Mycobacterium tuberculosis (strain ATCC 25618 / H37Rv)), sequence (P9WHR9 whole entry, looked up, the tested form may be a part): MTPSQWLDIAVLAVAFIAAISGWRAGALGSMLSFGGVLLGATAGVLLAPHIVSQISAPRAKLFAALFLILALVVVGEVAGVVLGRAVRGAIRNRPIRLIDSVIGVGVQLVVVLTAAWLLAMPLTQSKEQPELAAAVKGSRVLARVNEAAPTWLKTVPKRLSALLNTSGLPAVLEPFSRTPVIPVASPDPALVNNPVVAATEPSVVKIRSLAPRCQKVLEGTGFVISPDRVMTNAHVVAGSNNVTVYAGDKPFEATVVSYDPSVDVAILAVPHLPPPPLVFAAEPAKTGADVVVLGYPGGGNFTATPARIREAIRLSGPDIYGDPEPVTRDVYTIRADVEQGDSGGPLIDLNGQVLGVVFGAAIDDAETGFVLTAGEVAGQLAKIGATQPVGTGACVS
row,Compound,inhibition
1,COC(C/C=C/C(=O)[C@@H](C)OCc1ccccc1)OC,-4.04% (inactive)
2,CC(=O)c1ccc(N2CCN(C(=O)CCNC(=O)Cn3ccc4ccccc4c3=O)CC2)cc1,-8.01% (inactive)
3,C=C(C)C(=O)Nc1cccc(C2=NOC3(C2)C[C@H](C(N)=O)N(C(=O)C(c2ccccc2)c2ccccc2)C3)c1 (some centres undefined),-1.51% (inactive)
4,CC(=O)N1CCc2c(sc(NC(=O)CCS(=O)(=O)c3ccc(C)cc3)c2C(N)=O)C1,8.49% (inactive)
5,CCCCn1c(=S)[nH]c2cc(S(=O)(=O)N3CCCCC3)ccc21,-12.1% (inactive)
6,Cc1ccc(N2CCN(c3ccc([N+](=O)[O-])cn3)CC2)c(C)c1,-8.33% (inactive)
7,COCCN(C(=O)CSCc1ccc(C)cc1)c1c(N)n(CC(C)C)c(=O)[nH]c1=O,8.34% (inactive)
8,Cc1ccccc1CCN(CC(=O)NC1CCCCC1)C(=O)c1csnn1,-0.33% (inactive)
9,CC(=O)c1ccc(N2CCN(S(=O)(=O)c3c(C)[nH]c(=O)[nH]c3=O)CC2)cc1,5.45% (inactive)
10,O=C(CNC(=O)c1ccccc1F)OCC(=O)c1c[nH]c2ccccc12,3.57% (inactive)
11,C/C(=N/NC(=O)CN1CCN(S(=O)(=O)c2ccc(Br)cc2)CC1)c1ccncc1,-1.08% (inactive)
12,O=C(NCc1ccc(Cl)cc1)c1cc2c(nc3sccn32)s1,-4.26% (inactive)
13,CSc1nc2ccccc2cc1/C=C(\C#N)c1ccc(Cl)cc1Cl,3.83% (inactive)
14,CN(C)CC(C)(C)CNC(=O)c1cc(Br)cc(Br)c1O,9.55% (inactive)
15,CCCCc1cc2c(s1)CCCC/C2=N/O,-4.78% (inactive)
16,CC(C)CCNC(=O)c1cccnc1Sc1ccccc1,-12.3% (inactive)
17,CCOC(=O)[C@@H]1[C@H]2COc3ccc(Br)cc3[C@H]2N2C(=O)N(c3ccc(Cl)cc3)C(=O)[C@@]12C,-4.24% (inactive)
18,Cc1cc(NC(=O)CN2C(=O)NC(CC(C)C)C2=O)no1 (centres undefined),2.81% (inactive)
19,COCc1c(C(=O)OCC(=O)Nc2ccc(OC(F)F)cc2)oc2ccccc12,-1.7% (inactive)
20,CCC(C)c1ccc(NC(=O)COC(=O)C2CCCC2)cc1 (centres undefined),-4.19% (inactive)
21,CCOc1ccc(S(=O)(=O)N(CC(=O)NCC(F)(F)F)Cc2ccco2)cc1,4.73% (inactive)
22,CC(O)CN(Cc1ccc(Cl)cc1)CC(C)O (centres undefined),6.26% (inactive)
23,CCCCCCCNc1nc(Cl)nc(NCCO)n1,1.57% (inactive)
24,CC(Sc1nnc(-c2cccs2)n1C1CC1)C(=O)NCC1CCCO1 (centres undefined),3.19% (inactive)
25,C/C(=N\NC(=O)c1ccc(CSc2nc(C)cc(C)n2)cc1)C1CCCCC1,-1.11% (inactive)
26,CS(=O)(=O)c1ccc(Cl)c(NC(=O)COC(=O)c2ncc(Cl)c(Cl)c2Cl)c1,0.74% (inactive)
27,COc1ccccc1Nc1nnc(SC(C)C(=O)NC2CC2)s1 (centres undefined),6.85% (inactive)

row,Compound,inhibition
1,O=C(O)C1=NN(c2c(F)c(F)cc(F)c2F)C(=O)CC1,-8.71% (inactive)
2,CCn1c(=O)cc(SCC(=O)NCCC2=CCCCC2)c2ccccc21,3.21% (inactive)
3,O=C(CNS(=O)(=O)c1ccc2ccccc2c1)Nc1ccc(F)c(F)c1F,2.38% (inactive)
4,C=CCn1c(=S)[nH]c2scc(-c3ccco3)c2c1=O,6.27% (inactive)
5,O=C(NCc1ccccc1)[C@@H]1CSC2c3ccccc3C(=O)N21 (some centres undefined),5.62% (inactive)
6,COc1ccc(C(=O)OC(C)C(=O)NC2CCCC2)cc1S(=O)(=O)N1CCOCC1 (centres undefined),-4.37% (inactive)
7,CCCCNC(=O)C1(c2ccc(OC)cc2)CCOCC1,1.73% (inactive)
8,CC(=O)Nc1c2c(nn1-c1ccc(C)cc1C)CS(=O)C2 (centres undefined),-11.2% (inactive)
9,CCC(C)[C@H](NC(=O)N1c2ccccc2NC(=O)[C@@H]1C(C)C)C(=O)N[C@@H](Cc1ccccc1)C(=O)O (some centres undefined),6.36% (inactive)
10,COCCNc1nc2nonc2nc1N1CCCC1c1nccs1 (centres undefined),-4.76% (inactive)
11,CCOC(=O)[C@@H]1[C@H]2COc3ccc(Br)cc3[C@H]2N2C(=O)N(c3ccc(C)cc3)C(=O)[C@@]12C,0.17% (inactive)
12,COc1ccc(Cn2c(O)c(/C=C3/C=CC=N3)c(=O)[nH]c2=O)cc1,-6.46% (inactive)
13,CCOc1ccc(CN(C)C(=O)c2ccc(=O)[nH]c2)cc1,0.46% (inactive)
14,O=S(=O)(c1cc(Cl)ccc1Cl)N1CCN(Cc2ccco2)CC1,-5.87% (inactive)
15,COc1ccc(/C=N/N=C/c2c[nH]c(=O)c(C#N)c2Nc2ccccc2)cc1,-1.73% (inactive)
16,COc1ccccc1NC(=S)N1CCN(C(c2ccccc2)c2ccccc2)CC1,-3.52% (inactive)
17,CN(Cc1ccccc1)C(=O)COC(=O)c1ccccc1Nc1ccccc1,-5.06% (inactive)
18,Cc1ccc(S(=O)(=O)N[C@@H](Cc2ccccc2)C(=O)N2CCC(C(=O)N[C@H](C(=O)O)C(C)O)CC2)cc1 (some centres undefined),-3.25% (inactive)
19,CC(=O)N(C)c1ccc(NC(=O)Nc2cccc3ccccc23)cc1,1.7% (inactive)
20,COC(=O)C1=C(C)N(C(C)c2ccccc2)C(=O)/C1=C\c1ccco1 (centres undefined),4.05% (inactive)
21,CCCC(C)c1nnc(NC(=O)C2CC(=O)N(c3ccc(OCC)cc3)C2)s1 (centres undefined),9.03% (inactive)
22,CC(C)CC(COCc1ccc(Cl)cc1)N1CCN(C(=O)c2ccc(C(F)(F)F)cc2)CCC1=O (centres undefined),-15.8% (inactive)
23,CCOc1ccc(OCC)c(NC(=O)CN(C)S(=O)(=O)c2cccc3nsnc23)c1,4.81% (inactive)
24,Cc1ccc(NC(=O)C2(N3CCC3=O)CCCCC2)cc1,3.63% (inactive)
25,CC1CC(=NNC(=O)C2COc3ccccc3O2)CC(C)(C)C1 (centres undefined),-11% (inactive)
26,O=C(COc1ccccc1Cl)N1CCCCCCC1,-10.1% (inactive)
27,O=C(CSc1nnc(-c2ccoc2)o1)N1CCOCC1,6.68% (inactive)
